Reference: the supplement of paper PMC9477273

system: DRIVER-selected RNA biosensor (aptazyme) pool; test: maximum fold change of ribozyme cleavage across biosensor pool versus no-compound control; higher = stronger biosensor response (ligand inhibits cleavage); conditions: 10 µM
Procedure: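 CleaveSeq: a pool of resynthesized hammerhead-ribozyme RNA biosensors (sTRSV scaffold with randomized loops, 1,730 sequences) was T7-transcribed at 37 °C for 15-30 min with a single compound at 10 µM. Cleaved and uncleaved products were counted by NGS, and fold change of cleavage was computed against the DMSO-only condition. The value is the maximum fold change of cleavage over all biosensors in the pool. About 255 compounds were tested individually.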

Row | Structure (SMILES) | maximum fold change
1 | Cc1ccc(NC(=O)c2cc3c(=O)oc4ccccc4c3s2)nc1 | 6.76
2 | COc1cccc(/C=N/NC(=N)N)c1O | 5.16
3 | CCOC(=O)c1cnc2c(OC)cccc2c1NCC1COc2ccccc2O1 (stereo not given) | 7.13
4 | CCC(C)NC(=O)Cn1cc(C=O)c2ccccc21 (stereo not given) | 4.38
5 | COc1ccccc1/C=C1N=C(c2ccc(Br)cc2)OC1=O | 2.7
6 | CC1CCN(S(=O)(=O)c2ccc3c(ccn3CC(=O)NCc3ccc(OC(C)C)cc3)c2)CC1 | 2.62
7 | COc1cccc(/C=C(\C#N)c2nc3ccccc3[nH]2)c1O | 11.2
8 | Cc1cccc(-c2nc3n(n2)C(c2ccccc2Cl)C2=C(CC(C)(C)CC2=O)N3)c1 (stereo not given) | 1.83
9 | O=C(NC1(C(F)(F)F)N=C(c2ccccc2)N(C2CCCCC2)C1=O)c1ccco1 (stereo not given) | 2.01
10 | COc1ccc(S(=O)(=O)N2CCCN(CC(=O)C(C)(C)C)CC2)cc1 | 2.33
11 | COc1cc(CNCc2c(C(=O)O)c(C)n(Cc3ccc(F)cc3)c2C)cc(OC)c1OC | 3.4
12 | CCOc1ccccc1CNC(=O)c1ccc(CS(=O)Cc2ccc(Cl)cc2)o1 (stereo not given) | 4.15
13 | Cc1ccn2c(=O)c(C(=O)Nc3cccnc3)cnc2c1 | 10.8
14 | CCOC(=O)c1ccc(-c2sc3nc(N4CCOCC4)c4c(c3c2N)CC(C)(C)OC4)o1 | 2.03
15 | Cc1ccc(C(=O)N(Cc2ccccc2)c2ccccn2)cc1 | 2.65
16 | COc1cccc(-c2cc(C(=O)NC3CCCc4ccccc43)[nH]n2)c1 (stereo not given) | 1.96
17 | COc1ccc(cc1)/C=CC(=O)NCC(=O)O | 3.29
18 | Cc1ccc(CNCc2c(C(=O)O)c(C)n(Cc3ccccc3C)c2C)o1 | 3.25
19 | COc1ccc(-c2cc(-c3nc4c5c(ncn4n3)CCC5)n[nH]2)cc1 | 1.38
20 | N#C/C(=Cc1c(Oc2ccc(cc2)Br)nc2n(c1=O)cccc2)/C(=O)NC1CCCCC1 | 2.99

Row | Structure (SMILES) | maximum fold change
21 | CC(=Cc1ccccc1)/C=C1N=C(/C=C/c2ccccc2)OC/1=O | 2.27
22 | Cc1oc2ncn3nc(-c4ccc(F)cc4)nc3c2c1C | 10.5
23 | CCOC(=O)c1sc2nc(C)nc(NCc3ccccc3OC)c2c1C | 4.59
24 | COc1ccc(-c2c(C)nn3c(N)c(C#N)cnc23)cc1OC | 4.07
25 | COc1ccccc1OCC(O)Cn1c[n+](C)c2cc(C)c(C)cc21 (stereo not given) | 3.47
26 | COc1ccccc1OCCCn1cccc1/C=C1\C(=N)N2N=C(N3CCOCC3)SC2=NC1=O | 2.03
27 | CC(C)CN(CC(C)C)c1nnc(NC(=O)NCc2ccco2)s1 | 2.36
28 | Cc1ccc(-c2noc(CCC(=O)N3CCN(Cc4ccccc4)CC3)n2)cc1 | 3.6
29 | Cc1c(CNC2CCCc3ccccc32)c(C(=O)O)c(C)n1Cc1ccc(F)cc1 (stereo not given) | 2.39
30 | CCOC(=O)N1CCC(NC(=O)c2ccc(CS(=O)c3cccc(C)c3)o2)CC1 (stereo not given) | 2.53
31 | Cn1c(=O)c2c(-c3ccc(Cl)cc3)n(C3CCCCC3)cc2n(C)c1=O | 2.62
32 | CCOc1cc2c(cc1OCC)C1C(C(=O)NCc3cccnc3)c3ccccc3C(=O)N1CC2 (stereo not given) | 4.02
33 | O=C(Cn1ncn2nc(-c3cccs3)cc2c1=O)N1CCN(c2ccccn2)CC1 | 3.03
34 | Cc1c(C(=O)N2CCN(C)CC2)sc2ncnc(N3CCN(c4ccccn4)CC3)c12 | 2.67
35 | COCCN1C(=O)c2ccccc2C(C(=O)N2CCC(C)CC2)C1c1cn(C)c2ccccc12 (stereo not given) | 4.72
36 | C=Cc1ccc(Cn2c(C(=O)O)c(CNCC3CCCO3)c3ccc(C)cc32)cc1 (stereo not given) | 2.75
37 | O=C1NC2(CCCCC2)N(C(=O)c2ccc(Cl)cc2)C2=C1CCCC2 | 2.89
38 | N/C(=N\OC(=O)N1CCOCC1)c1cccnc1 | 3.37
39 | O=S(=O)(NCc1ccccn1)c1ccc(Br)cc1Br | 1.99
40 | Cc1[nH]c2ccccc2c1/C=C1\C(=N)N2N=C(N3CCC(C)CC3)SC2=NC1=O | 3.17
